Laboratory results as given in PubChem BioAssay AID588674 (Broad Institute, 2011).
Among all 360,000 compounds or so, about 1,800 (0.5%) were called active.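 How the source made its calls: active means mean inhibition of at least 75% with every replicate also reaching 75%; inconclusive means mean inhibition at least 75% but some replicate below; inactive means mean inhibition below 75%.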 Only a selection was taken, and actives are over-represented in it overall.

Test: reduction of Shn3 3'UTR firefly luciferase signal, primary screen, Schnurri-3 inhibitor project, cell-based, Clone20 osteoblasts, set 2 (AID 588674);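 further: 0% = median of neutral control wells and 100% = pilot-screen positive control compound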
Conditions: Clone20 osteoblast Shn3 3'UTR firefly luciferase, 24 h; at 12.5 µM; hits give high values
For `COc1cc(NC(=O)C2=C(C)OCCS2)c(Cl)cc1C(=O)NCCCN1CCCC(C)C1` (stereo not given), the inhibition was -6.28% (inactive).
For `Cc1ccc(C)c(N2CCN(C(=O)CCCCCn3c(=S)[nH]c4ccc(N5CCOCC5)cc4c3=O)CC2)c1`, the inhibition was 87.2% (active).
In the case of `Cn1nccc1C(=O)NC1CCCc2c1cnn2-c1ccccc1F` (stereo not given), the inhibition was 90.2% (active).
With `CN(CCO)S(=O)(=O)c1ccc2c(c1)C(=O)c1cc(S(=O)(=O)N(C)CCO)ccc1-2` the inhibition was 16.6% (inactive).
With `Cc1noc(COc2ccccc2OCc2onc(C)c2Cl)c1Cl` the inhibition was 9.9% (inactive).
With `NC(=O)C1CCN(C(=O)c2cc(S(=O)(=O)N3CCN(c4ccccc4)CC3)ccc2Cl)CC1` the inhibition was -11.1% (inactive).
In the case of `Cc1ccc(/C=N/NC(=O)C2=NNC(c3ccccc3)(c3ccccc3)C2)c(O)c1`, the inhibition was 88.2% (active).
For `CCNc1nc(NCC)nc(N(C)n2cnnc2)n1`, the inhibition was 4.63% (inactive).
For `O=C(CSc1ncnc2c1nnn2Cc1ccc(F)cc1)NC1CCCC1`, the inhibition was -2.06% (inactive).
For `O=C(O)Cc1ccc(NCc2ccccc2Cl)cc1`, the inhibition was -22.2% (inactive).
For `Cc1ccc(NC(=S)N2CCCC(c3ccccc3)=N2)cc1`, the inhibition was 20.9% (inactive).
For `O=C(NCCSCc1ccccc1)c1ccc(Cl)c(S(=O)(=O)N2CCOCC2)c1`, the inhibition was 10.8% (inactive).
With `COCCNS(=O)(=O)c1cc(Br)ccc1OC` the inhibition was -12.3% (inactive).
With `CC1(C)OC(=O)N2CCc3ccccc3C21C` (stereo not given) the inhibition was -7.85% (inactive).
In the case of `CN(C)S(=O)(=O)c1cccc(NC(=O)COC(=O)C2(c3ccccc3F)CCCC2)c1`, the inhibition was 12.1% (inactive).
For `N#Cc1c(-c2ccccc2)nc(SCc2cccc(C(F)(F)F)c2)[nH]c1=O`, the inhibition was -18.7% (inactive).
For `CCCN(CCC)CCNC(=O)c1cc2c(C)nc3ccccc3c2o1`, the inhibition was 24.7% (inactive).
For `Cc1ccc(S(=O)(=O)N2C[C@]3(O)C[C@@H]4C(=O)N(c5ccccc5)C(=O)[C@@H]4C[C@]3(OC(=O)NC3CC3)C2)cc1`, the inhibition was 7.81% (inactive).
With `Cc1cc(=O)c2ccc(NC(=O)c3ccccc3)cc2[nH]1` the inhibition was -6.37% (inactive).
With `Cc1ccc(-c2nc3ccc(Cl)cn3c2Cc2ccccc2)cc1` the inhibition was -75.7% (inactive).
In the case of `CC(C)Cn1cnc2c(SCc3ccc(Cl)cc3)nc(N)nc21`, the inhibition was 11.7% (inactive).
In the case of `O=C(/C=C/c1ccc([N+](=O)[O-])cc1)NCCSCc1ccco1`, the inhibition was -1.26% (inactive).
For `Cc1cc(-c2n[nH]c(=S)n2/N=C/C(Br)=C/c2ccccc2)n[nH]1`, the inhibition was 90.7% (active).
With `CN(CC(=O)NCc1ccncc1)S(=O)(=O)c1ccc(Br)cc1` the inhibition was 7.05% (inactive).
In the case of `CNS(=O)(=O)c1ccc2c(c1)[nH]c(=S)n2C`, the inhibition was 12.3% (inactive).
In the case of `CNC(=O)c1cccc2nc3ccccc3nc12`, the inhibition was -0.196% (inactive).
With `O=c1c2ccccc2ncn1/N=C/c1ccccc1` the inhibition was -28% (inactive).
For `COc1cccc(/C=N/Nc2ncc(C(F)(F)F)cc2Cl)c1O`, the inhibition was 89.9% (active).
In the case of `C/C(=N\NC(=O)c1ccccc1F)c1ccccn1`, the inhibition was 94.8% (active).
With `CC(c1ccco1)N(C(=O)c1ccc(S(=O)(=O)N2CCCCC2)cc1)c1ccccn1` (stereo not given) the inhibition was 13.4% (inactive).
For `COc1ccccc1-n1c(SCC(=O)Nc2cccc(C(=O)O)c2)nnc1-c1ccccc1O`, the inhibition was -11.2% (inactive).
In the case of `COc1cc(/C=N/Nc2ccc(C)cc2)cc(Br)c1O`, the inhibition was 5.6% (inactive).
In the case of `Oc1ccc2ccccc2c1N=Nc1nccs1`, the inhibition was 93.2% (active).
For `Cc1cc(N)n2nc(-c3ccc(C(C)(C)C)cc3)cc2n1`, the inhibition was -5.54% (inactive).
For `COC(=O)Cc1ccc(OC2(C)CCN(Cc3ccc4c(c3)OCCO4)C2)cc1` (stereo not given), the inhibition was -22.2% (inactive).
In the case of `CC(=O)Nc1cc(-c2cccc(CO)c2)cn2c(-c3cccc(C(F)(F)F)c3)cnc12`, the inhibition was 10.6% (inactive).
For `O=C(NCCCN1CCCCC1)C1CCCN(c2ncnc3c2nc2n3CCCCC2)C1` (stereo not given), the inhibition was 2.4% (inactive).
In the case of `O=c1c2ccccc2nc2n1C(CSCc1ccccc1)CS2` (stereo not given), the inhibition was 76.2% (inactive).
For `Cc1ccc(-n2c(=O)c(C#N)cc3c(=O)n4ccccc4nc32)cc1C`, the inhibition was 6.55% (inactive).
With `O=C(CNCc1ccc(Cl)cc1)Nc1cccc(C(=O)O)c1` the inhibition was -8.08% (inactive).
With `CS/C(=C\C(=O)c1ccco1)Nc1ccccc1Cl` the inhibition was -15.1% (inactive).
For `CSc1ccccc1NC(=O)c1ccc2c(c1)CCN2S(C)(=O)=O`, the inhibition was -16.4% (inactive).
In the case of `Cc1ccc(C)c(S(=O)(=O)N2CCN(c3ncnc4sccc34)CC2)c1`, the inhibition was 86.3% (active).
For `CCOC(=O)C1=CCC(c2ccc(F)cc2)N(S(=O)(=O)c2ccc(C)cc2)C1` (stereo not given), the inhibition was 10.7% (inactive).
With `O=[N+]([O-])c1c(NCCO)cc(Sc2nc3ccccc3s2)c2nonc12` the inhibition was 93.7% (active).
For `Cc1c(NC(=O)CSc2cccc3cccnc23)c(=O)n(-c2ccccc2)n1C`, the inhibition was 19.9% (inactive).
In the case of `CC1CN(c2nc(-c3ccccc3)nnc2-c2ccccc2)CC(C)O1` (stereo not given), the inhibition was 21% (inactive).
In the case of `Cc1cc2nc(-c3ccco3)c(Cc3cccc(F)c3)n2c(C)c1Br`, the inhibition was 54.3% (inactive).
In the case of `Cc1sc2ncnc(SCC(=O)NC3CCS(=O)(=O)C3)c2c1C` (stereo not given), the inhibition was -6.98% (inactive).
With `O=C(NCC1CCCCC1)c1cc(S(=O)(=O)N2CCCCC2)ccc1N1CCOCC1` the inhibition was -9.53% (inactive).
In the case of `COc1ccc2c(c1)c(=Cc1ccc(N(C)C)cc1)c1cc(-c3ccccc3)[n+](C)n12`, the inhibition was 92.6% (active).
With `COCCn1c(SC(C)C(=O)NC2CC2)nnc1-c1cccc(C)c1` (stereo not given) the inhibition was 1.3% (inactive).
In the case of `COc1ccc(NC(=O)CCCOc2ccc(C(C)=O)cc2)cc1S(=O)(=O)N1CCCCC1`, the inhibition was 42.4% (inactive).
In the case of `Cc1nc2ccccc2c(C(=O)O)c1-c1ccccn1`, the inhibition was -12.3% (inactive).
In the case of `CN(C)C=NC(=O)c1cccn1-c1ncc(C(F)(F)F)cc1Cl`, the inhibition was -4.23% (inactive).
